# From ChEMBL document CHEMBL1961873, “Compounds: GSK PKIS; Assays: Nanosyn kinase panel” (2012)
# “And” between values parts separate entries of the source, which are not always exact repeats. Identical values can stand only once.
# Columns and labels:
# [1] = molecular target: Tyrosine-protein kinase CSK (Homo sapiens) (UniProt P41240); details: at 1 µM;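 further: each value is an averaged inhibition reading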
# [2] = molecular target: T1, Discoidin domain-containing receptor 2 (Homo sapiens) (UniProt Q16832); details: at 0.1 µM
# T1 sequence (whole entry): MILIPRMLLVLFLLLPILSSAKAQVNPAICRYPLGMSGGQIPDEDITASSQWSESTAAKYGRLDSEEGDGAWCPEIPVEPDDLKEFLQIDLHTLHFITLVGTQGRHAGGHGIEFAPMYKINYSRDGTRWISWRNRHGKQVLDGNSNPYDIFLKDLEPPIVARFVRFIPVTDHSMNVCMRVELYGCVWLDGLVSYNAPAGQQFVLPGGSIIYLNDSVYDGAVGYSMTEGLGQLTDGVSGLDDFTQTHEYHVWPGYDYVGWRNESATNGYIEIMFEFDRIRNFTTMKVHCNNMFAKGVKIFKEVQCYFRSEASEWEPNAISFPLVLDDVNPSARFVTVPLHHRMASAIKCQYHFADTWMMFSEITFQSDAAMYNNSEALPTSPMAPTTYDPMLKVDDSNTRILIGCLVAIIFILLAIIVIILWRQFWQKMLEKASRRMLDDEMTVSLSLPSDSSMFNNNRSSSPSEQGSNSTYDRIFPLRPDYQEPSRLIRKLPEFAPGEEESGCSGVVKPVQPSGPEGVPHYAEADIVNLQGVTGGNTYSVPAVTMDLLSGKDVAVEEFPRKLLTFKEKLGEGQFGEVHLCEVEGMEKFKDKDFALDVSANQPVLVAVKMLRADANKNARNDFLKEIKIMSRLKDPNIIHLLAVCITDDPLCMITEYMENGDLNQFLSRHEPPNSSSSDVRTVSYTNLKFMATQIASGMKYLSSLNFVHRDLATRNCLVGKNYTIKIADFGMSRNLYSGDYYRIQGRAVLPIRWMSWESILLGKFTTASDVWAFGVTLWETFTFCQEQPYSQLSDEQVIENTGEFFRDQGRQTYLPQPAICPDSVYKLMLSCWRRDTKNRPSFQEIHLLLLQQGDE
# [3] = molecular target: T1, Discoidin domain-containing receptor 2 (Homo sapiens); details: at 1 µM
# [4] = molecular target: Epidermal growth factor receptor (Homo sapiens) (UniProt P00533); details: at 0.1 µM
# [5] = molecular target: Epidermal growth factor receptor (Homo sapiens) (UniProt P00533); details: at 1 µM
# [6] = system: Epidermal growth factor receptor (Homo sapiens), P00533 [L858R]; details: at 0.1 µM
# [7] = system: Epidermal growth factor receptor (Homo sapiens), P00533 [L858R]; details: at 1 µM
# [8] = system: Epidermal growth factor receptor (Homo sapiens), P00533 [L861Q]; details: at 0.1 µM
# [9] = system: Epidermal growth factor receptor (Homo sapiens), P00533 [L861Q]; details: at 1 µM
# [10] = system: Epidermal growth factor receptor (Homo sapiens), P00533 [T790M]; details: at 0.1 µM
# [11] = system: Epidermal growth factor receptor (Homo sapiens), P00533 [T790M]; details: at 1 µM
# [12] = system: Epidermal growth factor receptor (Homo sapiens), P00533 [L858R,T790M]; details: at 0.1 µM
# [13] = system: Epidermal growth factor receptor (Homo sapiens), P00533 [L858R,T790M]; details: at 1 µM
# [14] = molecular target: Ephrin type-A receptor 2 (Homo sapiens) (UniProt P29317); details: at 0.1 µM
# [15] = molecular target: Ephrin type-A receptor 2 (Homo sapiens) (UniProt P29317); details: at 1 µM
# [16] = molecular target: T2, Ephrin type-A receptor 3 (Homo sapiens) (UniProt P29320); details: at 0.1 µM
# T2 sequence (whole entry): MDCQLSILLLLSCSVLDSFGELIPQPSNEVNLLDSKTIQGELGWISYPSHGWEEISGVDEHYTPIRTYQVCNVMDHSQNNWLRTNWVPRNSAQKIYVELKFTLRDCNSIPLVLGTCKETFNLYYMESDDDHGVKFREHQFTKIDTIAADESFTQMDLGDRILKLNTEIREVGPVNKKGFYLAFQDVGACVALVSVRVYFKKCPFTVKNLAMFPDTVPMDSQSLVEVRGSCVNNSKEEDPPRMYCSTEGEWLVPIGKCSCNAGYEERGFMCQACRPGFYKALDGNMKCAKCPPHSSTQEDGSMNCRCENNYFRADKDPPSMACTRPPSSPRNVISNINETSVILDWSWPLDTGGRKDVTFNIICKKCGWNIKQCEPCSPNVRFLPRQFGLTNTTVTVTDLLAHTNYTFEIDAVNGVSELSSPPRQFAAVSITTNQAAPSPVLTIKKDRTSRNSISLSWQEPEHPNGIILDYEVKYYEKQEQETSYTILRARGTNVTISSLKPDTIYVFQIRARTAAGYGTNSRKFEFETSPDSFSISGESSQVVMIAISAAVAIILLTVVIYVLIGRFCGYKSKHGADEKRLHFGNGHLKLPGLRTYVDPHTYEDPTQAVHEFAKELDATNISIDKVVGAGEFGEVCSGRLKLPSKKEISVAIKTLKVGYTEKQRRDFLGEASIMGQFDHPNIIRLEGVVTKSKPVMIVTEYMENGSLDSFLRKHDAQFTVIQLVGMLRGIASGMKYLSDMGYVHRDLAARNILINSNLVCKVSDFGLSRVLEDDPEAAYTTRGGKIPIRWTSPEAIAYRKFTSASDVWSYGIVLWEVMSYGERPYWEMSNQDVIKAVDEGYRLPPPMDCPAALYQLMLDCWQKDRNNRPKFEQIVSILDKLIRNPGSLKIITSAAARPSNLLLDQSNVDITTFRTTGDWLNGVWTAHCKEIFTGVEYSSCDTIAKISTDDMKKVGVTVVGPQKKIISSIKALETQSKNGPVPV
# [17] = molecular target: T2, Ephrin type-A receptor 3 (Homo sapiens); details: at 1 µM
# [18] = molecular target: Ephrin type-A receptor 4 (Homo sapiens) (UniProt P54764); details: at 0.1 µM
# [19] = molecular target: Ephrin type-A receptor 4 (Homo sapiens) (UniProt P54764); details: at 1 µM
# [20] = molecular target: T3, Ephrin type-B receptor 2 (Homo sapiens) (UniProt P29323); details: at 0.1 µM;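 further: reported as mean inhibition of EPHB2, from the GSK PKIS dataset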
# T3 sequence (whole entry): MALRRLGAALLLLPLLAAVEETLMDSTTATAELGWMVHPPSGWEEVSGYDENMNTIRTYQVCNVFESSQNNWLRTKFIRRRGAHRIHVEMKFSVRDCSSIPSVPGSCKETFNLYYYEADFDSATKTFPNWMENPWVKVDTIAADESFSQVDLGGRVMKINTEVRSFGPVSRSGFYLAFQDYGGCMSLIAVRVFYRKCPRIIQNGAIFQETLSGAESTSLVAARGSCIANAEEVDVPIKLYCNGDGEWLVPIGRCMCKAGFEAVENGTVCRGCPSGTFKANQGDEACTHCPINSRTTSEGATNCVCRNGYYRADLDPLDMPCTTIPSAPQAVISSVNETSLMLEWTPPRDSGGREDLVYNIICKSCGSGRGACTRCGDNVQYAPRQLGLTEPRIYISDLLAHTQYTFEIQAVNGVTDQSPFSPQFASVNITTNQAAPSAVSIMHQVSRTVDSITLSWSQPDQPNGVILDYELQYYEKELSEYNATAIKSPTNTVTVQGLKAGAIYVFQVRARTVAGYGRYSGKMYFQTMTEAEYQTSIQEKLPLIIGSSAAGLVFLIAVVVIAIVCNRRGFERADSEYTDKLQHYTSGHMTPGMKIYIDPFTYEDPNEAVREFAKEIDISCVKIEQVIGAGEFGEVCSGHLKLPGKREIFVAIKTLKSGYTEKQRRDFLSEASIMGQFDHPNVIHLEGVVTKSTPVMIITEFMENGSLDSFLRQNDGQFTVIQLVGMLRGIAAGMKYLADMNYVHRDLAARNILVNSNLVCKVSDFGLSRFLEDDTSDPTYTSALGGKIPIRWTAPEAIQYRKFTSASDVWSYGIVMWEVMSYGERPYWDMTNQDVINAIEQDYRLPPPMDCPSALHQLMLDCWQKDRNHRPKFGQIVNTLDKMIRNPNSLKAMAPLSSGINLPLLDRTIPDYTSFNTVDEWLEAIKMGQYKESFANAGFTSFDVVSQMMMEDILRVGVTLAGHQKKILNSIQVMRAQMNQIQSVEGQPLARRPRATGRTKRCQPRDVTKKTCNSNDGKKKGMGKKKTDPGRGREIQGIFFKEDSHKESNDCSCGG
# Chain of Epidermal growth factor receptor (Homo sapiens), P00533 [L858R,T790M] (P00533 whole entry T790M/L858R, looked up): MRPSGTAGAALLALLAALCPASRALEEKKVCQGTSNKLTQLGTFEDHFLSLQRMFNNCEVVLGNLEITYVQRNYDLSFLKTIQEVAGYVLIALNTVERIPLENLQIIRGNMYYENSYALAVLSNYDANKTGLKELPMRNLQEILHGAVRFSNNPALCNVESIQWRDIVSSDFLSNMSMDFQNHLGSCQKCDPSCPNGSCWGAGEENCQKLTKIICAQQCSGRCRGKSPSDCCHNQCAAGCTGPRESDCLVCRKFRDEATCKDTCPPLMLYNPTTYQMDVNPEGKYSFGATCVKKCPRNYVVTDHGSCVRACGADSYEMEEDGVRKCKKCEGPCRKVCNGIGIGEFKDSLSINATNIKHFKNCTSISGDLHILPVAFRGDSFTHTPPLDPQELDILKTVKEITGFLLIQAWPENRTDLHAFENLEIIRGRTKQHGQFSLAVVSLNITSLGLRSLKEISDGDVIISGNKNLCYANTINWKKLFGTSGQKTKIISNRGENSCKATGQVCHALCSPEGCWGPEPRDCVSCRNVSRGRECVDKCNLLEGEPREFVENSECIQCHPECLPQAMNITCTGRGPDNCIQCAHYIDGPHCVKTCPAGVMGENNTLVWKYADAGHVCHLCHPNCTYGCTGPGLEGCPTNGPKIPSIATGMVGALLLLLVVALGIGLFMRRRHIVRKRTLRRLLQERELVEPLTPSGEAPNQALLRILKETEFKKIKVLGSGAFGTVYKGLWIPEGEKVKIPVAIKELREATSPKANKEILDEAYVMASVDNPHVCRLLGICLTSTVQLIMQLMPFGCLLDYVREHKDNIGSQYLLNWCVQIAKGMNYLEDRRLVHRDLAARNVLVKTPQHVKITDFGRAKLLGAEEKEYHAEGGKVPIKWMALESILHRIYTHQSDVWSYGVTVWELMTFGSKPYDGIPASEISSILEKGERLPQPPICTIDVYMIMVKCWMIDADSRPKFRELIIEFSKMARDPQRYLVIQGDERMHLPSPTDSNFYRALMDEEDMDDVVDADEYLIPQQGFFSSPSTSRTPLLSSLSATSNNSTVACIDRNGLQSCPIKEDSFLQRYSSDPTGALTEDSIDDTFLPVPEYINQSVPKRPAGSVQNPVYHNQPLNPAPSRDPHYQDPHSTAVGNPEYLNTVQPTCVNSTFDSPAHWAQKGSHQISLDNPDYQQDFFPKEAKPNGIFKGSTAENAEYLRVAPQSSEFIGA
# Chain of Tyrosine-protein kinase CSK (Homo sapiens) (P41240 2-450 limits assumed): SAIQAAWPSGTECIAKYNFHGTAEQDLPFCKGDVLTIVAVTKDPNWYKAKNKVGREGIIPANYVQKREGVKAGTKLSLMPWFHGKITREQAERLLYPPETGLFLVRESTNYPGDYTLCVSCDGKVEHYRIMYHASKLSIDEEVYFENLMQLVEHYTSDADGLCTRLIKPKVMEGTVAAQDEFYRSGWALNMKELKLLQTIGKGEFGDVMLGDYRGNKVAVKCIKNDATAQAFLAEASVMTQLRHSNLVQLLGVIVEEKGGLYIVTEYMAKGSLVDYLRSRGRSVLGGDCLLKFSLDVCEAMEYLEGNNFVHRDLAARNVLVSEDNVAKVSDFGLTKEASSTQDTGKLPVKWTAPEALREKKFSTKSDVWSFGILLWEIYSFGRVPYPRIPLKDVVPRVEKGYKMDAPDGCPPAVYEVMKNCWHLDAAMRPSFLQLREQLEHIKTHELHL
# Chain of Ephrin type-A receptor 4 (Homo sapiens) (P54764 whole entry): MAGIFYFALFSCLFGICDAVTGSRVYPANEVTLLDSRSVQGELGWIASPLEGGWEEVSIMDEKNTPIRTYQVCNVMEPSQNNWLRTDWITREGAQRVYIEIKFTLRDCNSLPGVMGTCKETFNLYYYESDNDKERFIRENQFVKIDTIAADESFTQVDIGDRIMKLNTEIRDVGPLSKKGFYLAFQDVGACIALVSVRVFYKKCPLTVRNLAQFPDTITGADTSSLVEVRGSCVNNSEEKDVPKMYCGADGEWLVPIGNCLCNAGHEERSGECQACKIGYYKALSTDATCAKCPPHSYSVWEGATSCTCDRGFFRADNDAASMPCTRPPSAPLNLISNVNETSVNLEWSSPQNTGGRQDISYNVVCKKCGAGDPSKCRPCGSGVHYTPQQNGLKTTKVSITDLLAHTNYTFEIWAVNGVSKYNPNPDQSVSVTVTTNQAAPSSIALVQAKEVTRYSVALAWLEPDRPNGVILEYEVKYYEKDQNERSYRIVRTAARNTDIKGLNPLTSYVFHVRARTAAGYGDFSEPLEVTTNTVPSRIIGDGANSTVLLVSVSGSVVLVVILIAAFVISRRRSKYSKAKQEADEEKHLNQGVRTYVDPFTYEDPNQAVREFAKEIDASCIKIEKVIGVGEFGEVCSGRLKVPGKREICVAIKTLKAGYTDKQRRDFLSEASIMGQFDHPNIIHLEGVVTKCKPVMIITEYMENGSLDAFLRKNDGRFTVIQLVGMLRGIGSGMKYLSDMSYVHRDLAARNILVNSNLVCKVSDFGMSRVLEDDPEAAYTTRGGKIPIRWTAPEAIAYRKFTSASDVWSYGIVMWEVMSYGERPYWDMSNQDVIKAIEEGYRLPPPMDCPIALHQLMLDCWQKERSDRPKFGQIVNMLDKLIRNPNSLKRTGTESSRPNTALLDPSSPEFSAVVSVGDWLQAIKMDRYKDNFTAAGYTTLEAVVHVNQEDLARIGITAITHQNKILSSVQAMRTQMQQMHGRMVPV
# Chain of Ephrin type-A receptor 2 (Homo sapiens) (P29317 whole entry): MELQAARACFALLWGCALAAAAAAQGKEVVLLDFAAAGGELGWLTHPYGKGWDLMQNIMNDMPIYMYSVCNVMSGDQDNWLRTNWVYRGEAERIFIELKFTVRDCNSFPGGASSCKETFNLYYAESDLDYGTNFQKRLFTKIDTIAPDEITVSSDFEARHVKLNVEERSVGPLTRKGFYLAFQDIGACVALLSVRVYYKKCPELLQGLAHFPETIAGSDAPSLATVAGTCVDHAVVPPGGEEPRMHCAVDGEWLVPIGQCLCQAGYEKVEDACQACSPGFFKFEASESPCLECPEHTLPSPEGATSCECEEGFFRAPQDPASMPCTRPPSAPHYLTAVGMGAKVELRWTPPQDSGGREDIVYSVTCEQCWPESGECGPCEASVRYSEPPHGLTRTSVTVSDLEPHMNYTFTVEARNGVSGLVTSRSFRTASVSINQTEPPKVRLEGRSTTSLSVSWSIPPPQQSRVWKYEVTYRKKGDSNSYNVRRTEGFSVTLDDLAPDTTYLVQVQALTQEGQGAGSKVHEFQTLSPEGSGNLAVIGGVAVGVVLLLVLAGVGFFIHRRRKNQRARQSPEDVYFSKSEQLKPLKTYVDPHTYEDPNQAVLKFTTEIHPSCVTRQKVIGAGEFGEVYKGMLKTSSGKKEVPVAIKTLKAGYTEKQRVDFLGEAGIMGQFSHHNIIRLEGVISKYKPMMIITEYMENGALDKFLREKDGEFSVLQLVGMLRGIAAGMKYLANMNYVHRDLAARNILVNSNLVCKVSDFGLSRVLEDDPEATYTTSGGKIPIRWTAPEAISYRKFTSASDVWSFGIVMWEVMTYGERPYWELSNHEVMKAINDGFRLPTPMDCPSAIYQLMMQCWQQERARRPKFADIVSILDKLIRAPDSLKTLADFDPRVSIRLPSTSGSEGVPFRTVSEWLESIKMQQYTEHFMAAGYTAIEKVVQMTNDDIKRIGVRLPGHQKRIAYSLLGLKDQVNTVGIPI
# Chain of Epidermal growth factor receptor (Homo sapiens), P00533 [L861Q] (P00533 whole entry L861Q): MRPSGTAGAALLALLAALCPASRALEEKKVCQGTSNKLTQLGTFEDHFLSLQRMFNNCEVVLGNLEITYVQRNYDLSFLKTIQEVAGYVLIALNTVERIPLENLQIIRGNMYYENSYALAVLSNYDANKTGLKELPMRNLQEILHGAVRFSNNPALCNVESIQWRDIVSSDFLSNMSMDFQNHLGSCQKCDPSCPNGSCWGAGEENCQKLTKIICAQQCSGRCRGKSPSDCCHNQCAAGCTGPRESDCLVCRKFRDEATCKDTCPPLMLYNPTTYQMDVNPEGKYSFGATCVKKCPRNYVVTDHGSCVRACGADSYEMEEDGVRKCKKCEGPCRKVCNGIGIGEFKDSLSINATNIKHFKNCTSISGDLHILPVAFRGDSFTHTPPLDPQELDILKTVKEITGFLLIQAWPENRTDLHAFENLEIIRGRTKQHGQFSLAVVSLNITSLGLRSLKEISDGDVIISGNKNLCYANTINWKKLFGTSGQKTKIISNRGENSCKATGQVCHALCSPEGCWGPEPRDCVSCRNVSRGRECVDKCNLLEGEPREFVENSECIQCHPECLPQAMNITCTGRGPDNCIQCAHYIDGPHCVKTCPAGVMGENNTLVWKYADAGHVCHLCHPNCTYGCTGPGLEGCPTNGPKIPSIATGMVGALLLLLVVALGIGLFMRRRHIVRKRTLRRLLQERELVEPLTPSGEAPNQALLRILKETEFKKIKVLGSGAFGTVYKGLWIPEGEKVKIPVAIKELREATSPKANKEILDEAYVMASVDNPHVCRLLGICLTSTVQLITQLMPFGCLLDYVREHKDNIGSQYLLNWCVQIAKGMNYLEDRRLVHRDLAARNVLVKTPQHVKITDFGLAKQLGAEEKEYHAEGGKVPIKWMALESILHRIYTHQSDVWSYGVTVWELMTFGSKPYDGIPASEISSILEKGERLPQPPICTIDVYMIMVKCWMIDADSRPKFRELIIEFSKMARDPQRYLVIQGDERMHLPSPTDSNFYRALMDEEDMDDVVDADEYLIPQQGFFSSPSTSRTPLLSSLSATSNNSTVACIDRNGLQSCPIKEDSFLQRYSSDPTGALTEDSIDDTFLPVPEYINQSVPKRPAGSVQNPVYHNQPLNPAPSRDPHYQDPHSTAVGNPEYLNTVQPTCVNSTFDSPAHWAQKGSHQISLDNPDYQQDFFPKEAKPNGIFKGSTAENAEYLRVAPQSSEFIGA
Structure (SMILES),inhibition [1],inhibition [2],inhibition [3],inhibition [4],inhibition [5],inhibition [6],inhibition [7],inhibition [8],inhibition [9],inhibition [10],inhibition [11],inhibition [12],inhibition [13],inhibition [14],inhibition [15],inhibition [16],inhibition [17],inhibition [18],inhibition [19],inhibition [20]
Nc1nonc1-c1nc2cnccc2n1C1CC1,2.08% and 1.45%,1.46% and 1.25%,2.24% and 0.96%,1.3% and -3.46%,4.4% and -3.77%,1.41% and 2.54%,0.67% and 3.32%,4% and 2.76%,-0.36% and -1.27%,1.58% and 0.88%,0.41% and 1.8%,0.14% and 3.74%,5.5% and 7.11%,1.3% and -6.99%,0.04% and -7.28%,3.71% and -1.91%,3.7% and -1.81%,6.99% and 5.79%,5.96% and 2.69%,10.5% and 2.91%
NS(=O)(=O)c1ccc(N/N=C2\C(=O)Nc3cccc(CCc4ccncc4)c32)cc1,0.36%,1.26%,1.42%,4.28%,6.81%,-0.53%,3.04%,-0.31%,0.15%,0.27%,0.76%,-0.13%,1.83%,-2.9%,-1.98%,0.59%,0.71%,3.79%,5.47%,4.47%
CCN1CCC(C(=O)Nc2n[nH]c3nnc(-c4cccc(F)c4F)cc23)CC1,-0.26%,1.13%,1.17%,1.21%,2.27%,-0.75%,1.38%,-0.05%,-0.76%,-1.59%,0.18%,0.75%,-1.85%,-3.74%,-3.34%,-0.58%,-0.43%,-1.7%,-0.26%,0.41%
CN(C)CCNC(=O)Nc1ccc(N(C)c2ccnc(Nc3ccc(CS(C)(=O)=O)cc3)n2)cc1,1.47%,0.92%,9.89%,1.32%,3.79%,3.58%,3.5%,2.9%,2.38%,3.69%,1.68%,4.53%,6.61%,2.63%,1.36%,3.79%,4.33%,6.86%,6.65%,10.6%
COc1cc(N2CCN(C(C)C)CC2)ccc1Nc1nc(Nc2cccc3ncccc23)c2cc[nH]c2n1,-2.41%,4.81%,8.24%,1.36%,2.64%,-1.25%,3.3%,-0.92%,0.99%,-1.02%,10.3%,1.03%,35.2%,-1.62%,-2.47%,0.15%,3.49%,0.21%,0.38%,5.06%
CCn1c(-c2nonc2N)nc2cncc(C(=O)NCCNC)c21,4.95%,1.54%,2.38%,0.28%,5.41%,4.66%,6.79%,4.01%,2.21%,2.41%,4.6%,1.4%,5.19%,0.81%,-0.9%,1.15%,5.09%,7.32%,10.1%,12.1%
CN1CCN(Cc2ccc(-c3cc4ncnc(Nc5ccc(OCc6cccc(F)c6)c(Cl)c5)c4s3)o2)CC1,12.6% and 17.7%,1.16% and 0.39%,1.23% and -0.86%,–,–,–,–,–,–,–,–,–,–,-2.36% and 1.48%,-2.73% and 2.15%,2.75% and 5.84%,2.47% and 3.64%,4.95% and 10.4%,6.16% and 11.9%,5.13% and 6.55%
CN(c1ccc(NC(=O)NCCN2CCOCC2)cc1)c1ccnc(Nc2ccc(CS(C)(=O)=O)cc2)n1,13.1%,24.3%,76%,-0.15%,1.28%,3.77%,6.75%,2.81%,3.82%,2.04%,4.33%,0.85%,2.57%,2.23%,2.79%,4.27%,5.54%,8.57%,19.6%,6.47%
Cc1c2ccc(N(C)c3ccnc(Nc4cccc(S(N)(=O)=O)c4)n3)cc2nn1C,19%,11.4%,65%,-3.87%,0.64%,3.16%,11.9%,5.08%,3.69%,3.44%,3.28%,2.62%,13.1%,-1.48%,2.19%,0.79%,2.97%,8.51%,14.2%,5.88%
NC(=O)c1ccc2c(-c3ccnc(NCCCO)n3)c(-c3ccc(F)cc3)nn2c1,7.7%,4.1%,22.4%,1.88%,17.3%,10.1%,50.6%,4.58%,16.6%,2.86%,2.72%,4.41%,6.91%,2.54%,7.54%,5.24%,7.21%,11.8%,29.7%,9.21%
COc1cc(Nc2ncc(-c3ccccc3)o2)cc(OC)c1,4.79%,4.48%,7.93%,3.35%,5.26%,0.1%,1.99%,3.52%,5.17%,1.76%,1.99%,0.93%,0.21%,2.21%,2.39%,3.02%,8.57%,8.98%,13.7%,8.98%
Cc1cc(O)cc(C)c1/C=C/c1cncc(C(N)=O)c1,25.5%,2.69%,9.65%,6.97%,11.2%,3.98%,18.9%,3.84%,5.76%,1.27%,1.53%,0.06%,1.88%,8.68%,47.2%,5.13%,19.5%,18.6%,69.2%,16.3%
CC1(C)CC(n2cnc(-c3ccc(F)cc3)c2-c2ccnc(N)n2)CC(C)(C)N1,-2.23%,1.3%,-0.87%,0.38%,-0.12%,-1.07%,0.2%,-0.41%,-1%,-0.77%,-1.34%,2.59%,1.85%,-2.86%,-2.93%,-0.75%,-0.11%,0.35%,-1.89%,0.78%
O=C(Nc1n[nH]c2nnc(-c3cccnc3)cc12)C1CC1,-1.56%,-0.82%,-1%,0.34%,1.5%,-2.25%,2.57%,-1.02%,-0.99%,-0.29%,-0.7%,-0.13%,-0.34%,-3.08%,-2.73%,-1.3%,-0.05%,0.83%,2.33%,0.05%
